Data reported in the antibiotic and cytotoxicity screens of Wong et al. (2023).
About 3,300 (8.5%) of roughly 39,000 compounds were called active. The full list was thinned out, with actives kept by preference.

Each compound was assayed on HepG2 (assay: cytotoxicity call (relative viability < 0.9)). Conditions: 10 µM.

Q: For `C[C@@H]1CN([C@@H](C)CO)C(=O)c2cc(NC(=O)CCCN(C)C)ccc2O[C@H]1CN(C)Cc1ccc(Oc2ccccc2)cc1`, which cytotoxicity call is on record?
A: inactive

Q: How did the cytotoxicity call turn out when `CC(C)(C)OC(=O)C[C@H]1CC=CC[C@@H](CC(=O)N[C@@H](CO)Cc2ccccc2)C(=O)N[C@@H](C(C)(C)C)COC1=O` was run?
A: inactive

Q: How did the cytotoxicity call turn out when `CC(C)(C)OC(=O)N1CCNC(=O)C1` was run?
A: inactive

Q: For `Cc1ccc(S(=O)(=O)Nc2ccc3c(c2)C(=O)N([C@H](C)CO)C[C@H](C)[C@H](CN(C)C(=O)Nc2ccc4c(c2)OCO4)OCCCC[C@H](C)O3)cc1`, which cytotoxicity call is on record?
A: active

Q: `Cc1ccc(S(=O)(=O)N(C)C[C@@H]2OCCCC[C@@H](C)Oc3ccc(NC(=O)C4CCCCC4)cc3C(=O)N([C@H](C)CO)C[C@H]2C)cc1` was tested. Which cytotoxicity call did it give?
A: inactive

Q: For `Cc1noc(C)c1NC(=O)Nc1ccc2c(c1)C(=O)N([C@H](C)CO)C[C@H](C)[C@@H](CN(C)Cc1ccc(-c3ccccc3)cc1)O2`, which cytotoxicity call is on record?
A: inactive

Q: With `COc1cccc(C(=O)Nc2ccc3c(c2)C(=O)N(C)[C@@H]2CC[C@@H](CC(=O)NCC(F)(F)F)O[C@H]2CO3)c1` as the compound, how does the cytotoxicity call read?
A: inactive

Q: With `C[C@H]1CN([C@@H](C)CO)C(=O)c2cc(NC(=O)Nc3cccc4ccccc34)ccc2O[C@@H]1CN(C)Cc1ccncc1` as the compound, how does the cytotoxicity call read?
A: inactive

Q: With `N[C@@H]1CC(=O)N(c2ccc(F)cc2)C1` as the compound, how does the cytotoxicity call read?
A: inactive

Q: For `CCS(=O)(=O)N(C)C[C@H]1OCc2ccccc2-c2c(n(C)c3ccccc23)C(=O)N([C@H](C)CO)C[C@H]1C`, which cytotoxicity call is on record?
A: inactive

Q: Which cytotoxicity call does the source give for `C[C@H]1CCCCO[C@H](CN(C)C(=O)Nc2ccc(F)cc2)[C@@H](C)CN([C@@H](C)CO)C(=O)c2cc(NS(=O)(=O)c3cccs3)ccc2O1` here?
A: inactive

Q: With `C[C@@H]1CN([C@@H](C)CO)C(=O)c2cc(NC(=O)Nc3cccc4ccccc34)ccc2O[C@@H]1CN(C)Cc1ccc(C(=O)O)cc1` as the compound, how does the cytotoxicity call read?
A: inactive

Q: With `C[C@@H]1CCCCO[C@H](CN(C)Cc2ccc(Cl)c(Cl)c2)[C@H](C)CN([C@@H](C)CO)C(=O)c2cc(NC(=O)Nc3ccc(C(F)(F)F)cc3)ccc2O1` as the compound, how does the cytotoxicity call read?
A: active

Q: For `COc1ccc(NC(=O)N(C)C[C@@H]2OCCCC[C@H](C)Oc3ccc(NS(=O)(=O)c4ccc(Cl)cc4)cc3C(=O)N([C@@H](C)CO)C[C@@H]2C)cc1`, which cytotoxicity call is on record?
A: inactive

Q: Which cytotoxicity call does the source give for `Nc1ccccc1S(N)(=O)=O` here?
A: inactive

Q: With `C[C@@H]1CN([C@H](C)CO)C(=O)c2cc(NC(=O)C3CCCCC3)ccc2O[C@@H](C)CCCCO[C@@H]1CN(C)CC1CCCCC1` as the compound, how does the cytotoxicity call read?
A: active

Q: With `CC(C)NC(=O)[C@H]1CC[C@@H](n2c(NC(=O)c3ccc(F)cc3)nc3ccc(CN4CCC(C(C)(C)O)CC4)cc32)CC1` as the compound, how does the cytotoxicity call read?
A: active

Q: How did the cytotoxicity call turn out when `C[C@H]1CN([C@@H](C)CO)C(=O)c2c(c3ccccc3n2C)-c2ccccc2CO[C@H]1CN(C)Cc1ccc(Oc2ccccc2)cc1` was run?
A: inactive

Q: Which cytotoxicity call does the source give for `O=C(N[C@H]1CC[C@H](CCNS(=O)(=O)c2ccc(F)cc2)O[C@H]1CO)C1CC1` here?
A: inactive

Q: How did the cytotoxicity call turn out when `COc1ccc([Si](C)(C)[C@H]2[C@H](CCO)O[C@@]3(C(=O)N(Cc4ccc(N5C(=O)c6ccccc6Oc6ccccc65)cc4)c4ccccc43)[C@@H]2C)cc1` was run?
A: active

Q: For `C[C@@H]1CN([C@H](C)CO)C(=O)c2cc(NS(=O)(=O)c3cccs3)ccc2O[C@@H]1CN(C)Cc1ccc(Oc2ccccc2)cc1`, which cytotoxicity call is on record?
A: active

Q: Which cytotoxicity call does the source give for `C[C@@H]1CCCCO[C@@H](CN(C)S(=O)(=O)c2cn(C)cn2)[C@@H](C)CN([C@H](C)CO)C(=O)c2cc(NS(C)(=O)=O)ccc2O1` here?
A: inactive

Q: For `C[C@@H]1CN([C@H](C)CO)C(=O)c2cccc(NC(=O)Nc3ccc(F)cc3)c2O[C@@H]1CN(C)Cc1ccc(Cl)c(Cl)c1`, which cytotoxicity call is on record?
A: inactive

Q: How did the cytotoxicity call turn out when `CNCc1cc2ccccc2s1` was run?
A: inactive

Q: With `C[C@H]1CN([C@@H](C)CO)S(=O)(=O)c2ccc(C#CCN(C)C)cc2O[C@H]1CN(C)C(=O)CN(C)C` as the compound, how does the cytotoxicity call read?
A: inactive

Q: How did the cytotoxicity call turn out when `C=CCC[C@@H](Cc1ccc(F)cc1)C(=O)OC[C@H](Cc1c[nH]c2ccccc12)NC(=O)[C@@H](CC=C)CC(=O)N[C@H](CO)Cc1ccccc1` was run?
A: inactive

Q: Which cytotoxicity call does the source give for `C[C@@H]1CCCCO[C@@H](CN(C)CC2CCCCC2)[C@H](C)CN([C@@H](C)CO)C(=O)c2cc(NC(=O)C3CCCCC3)ccc2O1` here?
A: inactive

Q: With `C[C@H](CO)N1C[C@H](C)[C@@H](CN(C)C(=O)Nc2cccc3ccccc23)Oc2c(NS(=O)(=O)c3cccs3)cccc2C1=O` as the compound, how does the cytotoxicity call read?
A: inactive

Q: How did the cytotoxicity call turn out when `CC(C)C(=O)NS(=O)(=O)c1ccc(N)cc1` was run?
A: inactive

Q: Which cytotoxicity call does the source give for `O=C(N1CCOCC1)[C@@]1(CCS(=O)(=O)c2ccccc2)COC(c2ccc(OCCCO)cc2)=N1` here?
A: inactive

Q: For `C[C@@H]1CN([C@@H](C)CO)C(=O)c2cc(Br)cnc2O[C@H]1CN(C)Cc1ccccc1C(=O)O`, which cytotoxicity call is on record?
A: inactive

Q: With `CN(C)CCCNC(=O)C[C@H]1CC[C@H]2[C@H](COc3ccc(NC(=O)NC4CCCC4)cc3C(=O)N2C)O1` as the compound, how does the cytotoxicity call read?
A: inactive

Q: Which cytotoxicity call does the source give for `O=C1N[C@H]2[C@@H]1[C@@H]1C=C[C@H]2C1` here?
A: inactive

Q: How did the cytotoxicity call turn out when `COc1ccc(NC(=O)Nc2ccc3c(c2)C(=O)N([C@H](C)CO)C[C@@H](C)[C@H](CN(C)CC2CCCCC2)O3)cc1` was run?
A: inactive

Q: Which cytotoxicity call does the source give for `COc1ccc(S(=O)(=O)N(C)C[C@H]2Oc3c(NC(=O)Nc4cccc5ccccc45)cccc3C(=O)N([C@@H](C)CO)C[C@H]2C)cc1` here?
A: inactive

Q: `CC(=O)NCCCC[C@@H]1NC(=O)[C@@H]2C[C@H](C(=O)NCCCC[N+](C)(C)C)[C@H](c3cccc(OCCO)c3)N2C1=O` was tested. Which cytotoxicity call did it give?
A: active

Q: With `COc1ccc(CN(C)C[C@@H]2Oc3c(NC(=O)Nc4cccc5ccccc45)cccc3C(=O)N([C@@H](C)CO)C[C@@H]2C)cc1` as the compound, how does the cytotoxicity call read?
A: inactive

Q: How did the cytotoxicity call turn out when `C[C@H]1CN([C@@H](C)CO)C(=O)CCCn2cc(nn2)CO[C@@H]1CN(C)C(=O)Nc1cccc2ccccc12` was run?
A: inactive

Q: `C[C@@H]1CCCCO[C@H](CN(C)CC2CCCCC2)[C@H](C)CN([C@@H](C)CO)C(=O)c2cc(NC(=O)C3CCCCC3)ccc2O1` was tested. Which cytotoxicity call did it give?
A: inactive

Q: With `COc1cccc(-c2ccc3c(c2)O[C@H](CN(C)C(=O)C2CCOCC2)[C@@H](C)CN([C@H](C)CO)S3(=O)=O)c1` as the compound, how does the cytotoxicity call read?
A: inactive
